# In PubChem BioAssay:
# Calls of active or inactive are those of the source.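 How the source made its calls, unless noted: active means visually confirmed hit in the image check and inhibition above 20%; inconclusive means visually confirmed hit but inhibition not above 20%; inactive means no visual hit in the image check.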
# What was measured:
# [1] = inhibitors of TNFa-induced NFkB p65 translocation, primary screen, imaging, HUVEC, MLSMR starter and 10KST1 sets (AID 438;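 active means inhibition above 20% together with a positive visual image hit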;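 further: compound added about 3h40 before a 20 min TNFalpha stimulation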;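 on inhibition: signal is the nuclear over cytoplasmic p65 intensity ratio per well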); details: HUVEC TNFa-induced p65 nuclear translocation; cell count: measured here: nuclei count (cytotoxicity indicator), at 2.08 µM; inhibition: at 2 µM, stronger effect = higher value, 0% TNFa-plus-vehicle, 100% no-TNFa wells
# [2] = inhibitors of mutant huntingtin aggregation, primary screen, imaging, exon1htt(103Q)mCFP cells, high-content imaging (AID 483;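 active means visual image review flags a hit and inhibition of aggregation exceeds 20%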;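 further: compound exposure lasted 3 days before fixation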;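 on nuclei count: percent of the per-plate median nuclei count of sample wells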); details: exon1htt(103Q)mCFP cell line, aggregate imaging, at 2 µM; inhibition of aggregation: stronger effect = higher value; nuclei count: measured here: cell count, toxicity
# [3] = inhibitors of E-selectin induction by TNFa, primary screen, imaging, HUVEC, immunofluorescence, MLSMR starter and 10KST1 sets (AID 487); details: HUVEC TNFalpha-induced E-selectin immunofluorescence imaging, at 2 µM; inhibition: stronger effect = higher value; nuclei count: measured here: cell number, toxicity;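 on inhibition: signal is fraction of cell area covered by stained E-selectin grains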;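 on nuclei count: 100% = median nuclei count of all wells on the same plate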
# [4] = DUSP6 inhibitors restoring Erk phosphorylation by chemical complementation, primary imaging in DUSP6-transfected HeLa (AID 609;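 active means compounds giving at least 50% inhibition in the cell-based MKP-3 phosphatase rescue imaging test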;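 on inhibition: phospho-Erk level distribution per well compared with pooled transfected vehicle control wells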); details: HeLa MKP-3 transfected, phospho-Erk imaging KS statistic, at 10 µM, cells stimulated with TPA for 15 min
# [5] = molecular target: Dual specificity protein phosphatase 6 (Homo sapiens) (UniProt Q16828); assay: as above; details: HeLa MKP-3 transfected, phospho-Erk imaging KS statistic; at 10 µM; stronger effect = higher value; cells stimulated with TPA for 15 min
# Sequence of Dual specificity protein phosphatase 6 (Homo sapiens) (Q16828 whole entry, looked up): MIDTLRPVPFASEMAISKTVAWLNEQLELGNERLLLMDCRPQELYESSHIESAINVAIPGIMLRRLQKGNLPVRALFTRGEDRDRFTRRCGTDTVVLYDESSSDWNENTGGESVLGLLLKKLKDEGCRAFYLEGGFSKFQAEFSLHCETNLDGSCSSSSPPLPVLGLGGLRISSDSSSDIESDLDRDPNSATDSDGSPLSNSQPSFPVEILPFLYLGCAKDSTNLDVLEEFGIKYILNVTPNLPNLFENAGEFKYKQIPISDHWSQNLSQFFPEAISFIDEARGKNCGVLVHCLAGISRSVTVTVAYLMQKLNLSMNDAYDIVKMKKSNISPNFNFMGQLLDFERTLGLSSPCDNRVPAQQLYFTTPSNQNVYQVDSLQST
# [6] = molecular target: Voltage-gated potassium channel subunit beta-2 (Rattus norvegicus) (UniProt P62483); assay: KvBeta enzyme negative modulators, primary screen, biochemical, NADPH fluorescence (AID 622;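 active means fluorescence slope higher than the sample average by over 3 SD, cut at about -0.22 in these data, passing the limit was not always enough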;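 further: slope of raw intensity against log time taken from 70 to 1610 s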); details: recombinant KvBeta, 4-cyanobenzaldehyde reduction, at 10 µM, stronger effect = higher value
# Sequence of Voltage-gated potassium channel subunit beta-2 (Rattus norvegicus) (P62483 whole entry, looked up): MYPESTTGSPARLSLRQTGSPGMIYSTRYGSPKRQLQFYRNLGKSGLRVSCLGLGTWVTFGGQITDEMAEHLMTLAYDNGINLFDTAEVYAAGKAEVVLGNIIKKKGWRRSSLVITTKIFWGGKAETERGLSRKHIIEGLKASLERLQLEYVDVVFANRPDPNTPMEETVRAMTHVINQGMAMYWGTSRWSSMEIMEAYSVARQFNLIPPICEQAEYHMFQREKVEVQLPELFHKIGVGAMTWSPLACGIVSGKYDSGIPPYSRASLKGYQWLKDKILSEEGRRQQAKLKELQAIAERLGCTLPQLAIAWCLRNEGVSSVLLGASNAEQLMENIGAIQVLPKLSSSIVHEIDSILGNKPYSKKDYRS
# [7] = molecular target: Voltage-gated potassium channel subunit beta-2 (Rattus norvegicus) (UniProt P62483); assay: KvBeta positive modulators, primary screen, biochemical, NADPH fluorescence (AID 623;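 active means NADPH fluorescence slope more negative than the mean of all samples by about 3 SD, 99.7% confidence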;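 further: fluorescence intensity change per second fitted from 20 to 320 s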); details: Recombinant KvBeta, NADPH fluorescence decrease slope, 10 min; at 10 µM; stronger effect = lower value
# [8] = molecular target: Alpha-2C adrenergic receptor (Homo sapiens) (UniProt P18825); assay: modulators of alpha2C/GIRK thallium flux, primary screen, cell-based, HEK293 alpha2C/GIRK1/2 (AID 624;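 active means fluorescence slope after compound addition differing from the mean of all screened samples at 99.7% confidence, in either direction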;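 further: slope of fluorescence ratio to pre-addition baseline per second over 15 to 24 s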); details: thallium flux BTC fluorescence, at 10 µM, actives lie on both sides
# Sequence of Alpha-2C adrenergic receptor (Homo sapiens) (P18825 whole entry, looked up): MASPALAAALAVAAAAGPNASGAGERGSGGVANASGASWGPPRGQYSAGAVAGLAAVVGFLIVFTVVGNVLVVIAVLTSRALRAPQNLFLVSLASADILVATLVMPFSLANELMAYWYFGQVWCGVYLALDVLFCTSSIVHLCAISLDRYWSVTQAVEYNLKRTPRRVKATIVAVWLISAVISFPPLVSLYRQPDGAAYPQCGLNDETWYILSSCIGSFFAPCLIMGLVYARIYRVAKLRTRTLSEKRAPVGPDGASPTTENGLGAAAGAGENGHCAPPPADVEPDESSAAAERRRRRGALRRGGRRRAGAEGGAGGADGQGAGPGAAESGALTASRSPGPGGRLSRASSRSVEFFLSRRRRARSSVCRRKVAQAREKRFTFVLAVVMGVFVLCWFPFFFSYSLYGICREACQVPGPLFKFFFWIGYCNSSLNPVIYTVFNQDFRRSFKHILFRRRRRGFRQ
# [9] = molecular target: Muscarinic acetylcholine receptor M4 (Homo sapiens) (UniProt P08173); assay: compounds altering M4/GIRK thallium flux, either direction, primary screen, M4 allosteric agonist project, cell-based, HEK293 M4/GIRK, BTC-AM (AID 625;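 active means fluorescence slope after compound addition differing from the mean of all tested samples at 99.7% confidence, mostly higher but some lower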;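 further: thallium influx through GIRK channels coupled to M4 in HEK293 cells with BTC-AM dye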); details: at 10 µM, actives lie on both sides
# Sequence of Muscarinic acetylcholine receptor M4 (Homo sapiens) (P08173 whole entry, looked up): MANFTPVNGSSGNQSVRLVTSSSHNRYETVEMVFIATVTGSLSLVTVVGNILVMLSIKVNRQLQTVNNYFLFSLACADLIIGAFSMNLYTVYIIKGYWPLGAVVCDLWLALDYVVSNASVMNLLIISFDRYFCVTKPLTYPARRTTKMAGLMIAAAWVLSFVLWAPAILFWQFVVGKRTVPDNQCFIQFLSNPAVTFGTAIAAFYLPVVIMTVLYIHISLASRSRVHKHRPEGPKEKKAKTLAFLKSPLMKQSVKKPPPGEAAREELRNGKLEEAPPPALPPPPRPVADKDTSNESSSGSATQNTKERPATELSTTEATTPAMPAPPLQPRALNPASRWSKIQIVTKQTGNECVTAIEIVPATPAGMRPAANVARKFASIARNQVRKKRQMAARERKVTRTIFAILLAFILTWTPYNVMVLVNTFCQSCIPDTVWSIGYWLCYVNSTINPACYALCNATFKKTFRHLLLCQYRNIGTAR
# [10] = inhibitors of larval lipid processing in zebrafish, primary screen, whole organism, PED6 fluorescence, gall bladder and intestine (AID 686;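 active means a full or partial loss of lipid-probe fluorescence in the fish gall bladder, intestine or both, judged by eye; inactive means no fluorescence loss, or compound toxic to the fish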;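 further: larvae 5 to 7 days old with five fish per well; signal comes from phospholipase A2 cleavage of quenched PED6 carried via bile; overnight exposure to compound and PED6 before scoring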); details: Zebrafish larvae PED6 lipid processing, fluorescence scoring; screened at 20 µM (by protocol)
# [11] = inhibitors of Chlamydomonas gravitaxis, primary screen, whole organism, Chlamydomonas reinhardtii, WT vs cilia-less mutant, absorbance, 96-well (AID 463189;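 active means inhibition at or above 50% relative to wild type and mutant plate controls; inactive means inhibition below 50%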;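 further: 0% = wild type cc124 cells in DMSO and 100% = ciliumless bld1 mutant cells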); details: OD600 absorbance, 2 days, at 10 µM, stronger effect = higher value
# [12] = inhibitors of Sendai virus-induced IRF3 signaling, primary screen, TLR/RLR signaling modifier project, cell-based, Sendai virus stimulus, luciferase, 10K MLSCN set (AID 602276;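 active means inhibition at or above 50% at 10 µM; inactive means inhibition below 50%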;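 further: firefly luciferase from ISG56 promoter only with Renilla not read in this screen; 0% = Sendai virus plus DMSO and 100% = medium plus DMSO without virus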); details: HEK293 RL24 IRF3 luciferase reporter, at 10 µM, stronger effect = higher value
# [13] = inhibitors of poly I:C-induced TLR3 signaling, primary screen, cell-based, poly I:C stimulus, luciferase, 10K MLSCN set (AID 602277;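 active means inhibition of the reporter signal at or above 50%; inactive means inhibition below 50%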); details: HEK293-TLR3 RL24 IRF3 luciferase reporter, at 10 µM, stronger effect = higher value
# [14] = measured here: cell density z-score
# [15] = measured here: nuclear c-Myc green intensity z-score
# [16] = measured here: nuclear pErk red intensity z-score, stronger effect = higher value
smiles,measurement,setting,value
CCSc1nnc(NC(=O)C(CC)(C(F)(F)F)C(F)(F)F)s1,cell count,[1],702
same,inhibition,[1],0.2% (inactive)
same,inhibition of aggregation,[2],-6.4% (inactive)
same,nuclei count,[2],106%
same,inhibition,[3],-53.9% (inactive)
same,nuclei count,[3],124%
same,z-score,[4]; [14],0.12
same,z-score,[4]; [15],-0.276
same,z-score,[4]; [16],0.239
same,inhibition,[5],-9.53% (inactive)
same,fluorescence slope,[6],-0.447 (inactive)
same,NADPH fluorescence slope,[7],-4.4e-05 (inactive)
same,slope,[8],0.00447 (inactive)
same,fluorescence slope,[9],0.00559 (inactive)
same,outcome,[10],inactive
same,inhibition,[11],21.1% (inactive)
same,inhibition,[12],-0.9% (inactive)
same,inhibition,[13],-31.4% (inactive)
Cc1cc(=O)oc2c(CN3CCN(C)CC3)c(O)c(Cl)cc12,cell count,[1],494
same,inhibition,[1],-13.9% (inactive)
same,inhibition of aggregation,[2],0.1% (inactive)
same,nuclei count,[2],101%
same,inhibition,[3],-17.2% (inactive)
same,nuclei count,[3],105%
same,z-score,[4]; [14],-0.81
same,z-score,[4]; [15],-0.0591
same,z-score,[4]; [16],-0.654
same,inhibition,[5],1.48% (inactive)
same,fluorescence slope,[6],-0.0297 (active)
same,NADPH fluorescence slope,[7],2e-05 (inactive)
same,slope,[8],0.00763 (inactive)
same,inhibition,[11],-9.73% (inactive)
same,inhibition,[12],14.9% (inactive)
same,inhibition,[13],17.6% (inactive)
COCCNC(=O)c1c(N)n(/N=C/c2cccs2)c2nc3ccccc3nc12,cell count,[1],516
same,inhibition,[1],7.2% (inactive)
same,inhibition of aggregation,[2],-25.1% (inactive)
same,nuclei count,[2],108%
same,inhibition,[3],-36.6% (inactive)
same,nuclei count,[3],107%
same,z-score,[4]; [14],0.126
same,z-score,[4]; [15],0.305
same,z-score,[4]; [16],-0.729
same,inhibition,[5],1.75% (inactive)
same,fluorescence slope,[6],-0.287 (inactive)
same,NADPH fluorescence slope,[7],-9.2e-05 (inactive)
same,slope,[8],0.00574 (inactive)
same,inhibition,[11],17.7% (inactive)
same,inhibition,[12],5.03% (inactive)
same,inhibition,[13],-26.9% (inactive)
Cc1cc(/C=c2/sc3nc4ccccc4n3c2=O)c(C)n1-c1ccccn1,cell count,[1],477
same,inhibition,[1],-8.3% (inactive)
same,inhibition of aggregation,[2],-17% (inactive)
same,nuclei count,[2],105%
same,inhibition,[3],-51.9% (inactive)
same,nuclei count,[3],114%
same,z-score,[4]; [14],0.162
same,z-score,[4]; [15],1.46
same,z-score,[4]; [16],-0.242
same,inhibition,[5],1.04% (inactive)
same,fluorescence slope,[6],-0.436 (inactive)
same,NADPH fluorescence slope,[7],-8.3e-05 (inactive)
same,slope,[8],0.00546 (inactive)
same,fluorescence slope,[9],0.00476 (inactive)
same,outcome,[10],inactive
same,inhibition,[11],-7.65% (inactive)
same,inhibition,[12],58.3% (active)
same,inhibition,[13],93% (active)
Cc1ccc(-n2c(N)c(C(N)=O)sc2=S)cc1,cell count,[1],560
same,inhibition,[1],-7.1% (inactive)
same,inhibition of aggregation,[2],-1.4% (inactive)
same,nuclei count,[2],104%
same,inhibition,[3],-12.7% (inactive)
same,nuclei count,[3],146%
same,z-score,[4]; [14],-0.361
same,z-score,[4]; [15],-1.13
same,z-score,[4]; [16],1.48
same,inhibition,[5],-1.98% (inactive)
same,fluorescence slope,[6],-0.427 (inactive)
same,NADPH fluorescence slope,[7],-2.9e-05 (inactive)
same,slope,[8],0.00443 (inactive)
same,fluorescence slope,[9],0.00756 (inactive)
same,outcome,[10],inactive
same,inhibition,[11],21.1% (inactive)
same,inhibition,[12],2.77% (inactive)
same,inhibition,[13],15.4% (inactive)
